These results are taken from PubChem BioAssay AID1851 (National Center for Advancing Translational Sciences (NCATS), 2009).

The structures appear in SMILES notation. “And” between values parts separate entries of the source, which are not always exact repeats. Identical values can stand only once. About 5,800 (36%) of roughly 16,000 compounds were called active. Roughly 23% stayed inconclusive and do not appear here. Calls follow the shape of the dose curve; as a rule, active = well fitted curve in the direction sought with a large enough effect; inconclusive = small, poorly fitted or top-dose-only effect, or effect the other way; inactive = no such curve, though single readings can be large or run the other way. The list shows a part of the results.
% is scaled to controls: 0 for no effect and ±100 for the full control effect.

Cytochrome P450 2C19 (Homo sapiens), sequence (P33261 whole entry, looked up): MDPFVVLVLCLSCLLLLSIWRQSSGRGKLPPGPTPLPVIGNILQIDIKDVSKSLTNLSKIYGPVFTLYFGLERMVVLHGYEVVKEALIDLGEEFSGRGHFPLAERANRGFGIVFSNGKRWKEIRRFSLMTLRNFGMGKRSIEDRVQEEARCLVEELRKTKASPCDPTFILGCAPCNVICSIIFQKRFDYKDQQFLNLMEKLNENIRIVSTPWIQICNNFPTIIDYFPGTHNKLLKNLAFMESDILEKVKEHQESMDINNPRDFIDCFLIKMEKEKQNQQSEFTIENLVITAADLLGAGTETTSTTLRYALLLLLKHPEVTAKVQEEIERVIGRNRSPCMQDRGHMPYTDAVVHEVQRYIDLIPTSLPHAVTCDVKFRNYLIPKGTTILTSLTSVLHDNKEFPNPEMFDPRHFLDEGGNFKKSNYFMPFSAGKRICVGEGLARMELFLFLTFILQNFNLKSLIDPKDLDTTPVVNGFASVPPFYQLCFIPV

This test concerns the target Cytochrome P450 2C19 (Homo sapiens) (UniProt P33261). Description: Cytochrome panel assay with activity outcomes. Conditions: recombinant CYP, pro-luciferin dealkylation, luminescence, p450-cyp2c19; series mostly up to 57.1 µM.
On to `CN(C)C(=O)c1ccc(-c2nc(NCc3cccnc3)c3ccccc3n2)cc1`, for which the AC50 (as a rule, the midpoint of the concentration-response curve, whichever way the signal moves) is “inactive”.
On the same count and under the same terms, the figure for `COC(=O)c1cc(NS(=O)(=O)c2ccc(N3CCCCCC3)c([N+](=O)[O-])c2)cc(C(=O)OC)c1` is 5.62 µM (active); for `CCCCSC(=S)N(C)C1CCS(=O)(=O)C1` (centres undefined) it is 3.98 µM (active).
Regarding `COc1ccc(NC(=O)N2CC3(CCN(C(=O)c4csnn4)CC3)C2)cc1`, the AC50 entry was “inactive”.
For the compound `COc1ccc(-c2nc3cnc(N4CCNCC4)nc3n(C3CC3)c2=O)cc1`, the AC50 result was “inactive”.
Still for that read-out and setting: the same measure for `COc1cc(/C=C(\C#N)C(=O)c2ccc(O)c(O)c2)cc(I)c1O`: “inactive”; for `COc1ccc(C(C(=O)NC2CCCCC2)N(C(=O)Cc2c[nH]c3ccccc23)c2ccc(NC(C)=O)cc2)cc1OC` (centres undefined): 10 µM (active); for `CC[C@H](C)C(=O)O[C@H]1CCC=C2C=C[C@H](C)[C@H](CC[C@@H]3C[C@H](O)CC(=O)O3)[C@H]21`: “inactive”.
Take `CNC(=O)c1nnn(Cc2ccccc2)c1NC(=O)C(F)(F)F`: the AC50 entry was “inactive”.
The same measure, in the same setting: the same measure for `Cn1c(=O)c(-c2ccccc2)nc2cnc(Oc3ccccc3)nc21`: “inactive”; for `CN(C)c1ncc2nc(CCc3ccccc3)c(=O)n(CCC#N)c2n1`: 10 µM (active).
Turning to `CC(C)OC(=O)/C(=C\C=C\c1ccccc1)NC(=O)c1ccccc1`, the AC50 entry was “inactive”.
Same read-out and setting: the same measure for `Cc1nn(Cc2c(F)c(F)c(F)c(F)c2F)c(C)c1NC(=O)c1c(-c2ccccc2)nn(-c2ccccc2)c1C`: 2.24 µM (active); for `COC(=O)[C@@]1(Cc2ccc(OC)cc2)[C@H]2c3cc(C(=O)N4CCCC4)n(CCn4cc([N+](=O)[O-])nc4C)c3C[C@H]2CN1C(=O)c1ccccc1`: “inactive”; for `O=C(CC(=O)c1ccncc1)c1ccccc1`: 0.398 µM (active).
On the same count and under the same terms, the same measure for `CC(C)C(=O)N1CCN(c2ccccc2NC(=O)c2cccc(Cl)c2)CC1`: 14.1 µM (active); for `Cc1cccc(Nc2ccccc2C(=O)O)c1C`: “inactive”.
With `Cc1c(O)c(=O)n(-c2ccccc2)n1C`, the activity, negative = inhibition was -3.86% [at 25.6 µM] (inactive).
As for `Cc1cccc(Nc2ccncc2S(=O)(=O)NC(=O)NC(C)C)c1`, the AC50 entry is “inactive”.
Still for that read-out and setting: the entry for `Cc1ccc(Cl)c(Nc2ccccc2C(=O)O)c1Cl` is “inactive”; for `CC(C)(C)c1ccc(C(=O)N2CCC(C(=O)NCCC3=CCCCC3)CC2)cc1` it is 15.8 µM (active).
Still for that read-out and setting: the entry for `CCNc1ncc2nc(-c3ccccc3)c(=O)n(C)c2n1` is “inactive”; for `O=C(O)/C=C\c1cnc[nH]1` it is “inactive”.
Turning to `C#C[C@@]1(O)CC[C@@H]2[C@@H]3CCC4=C(CCC(=O)C4)[C@H]3CC[C@]21C`, the concentration at half-maximal activity (AC50) was 0.0631 µM (active).
`CCN1C(=O)[C@H]2[C@@H]3[C@H](O)[C@H](O)CC(=O)[C@H]3CC[C@H]2C1=O`: the activity, negative = inhibition was -13.9% [at 11.4 µM] (inactive) and -20% [at 11.4 µM] (inactive).
The same measure, in the same setting: the same measure for `CO[C@H]1COC(=O)[C@H](C)COC(=O)C/C=C\[C@@H](C)[C@H](OC)COC(=O)C/C=C\[C@@H]1C`: -42.3% [at 11.4 µM] (inactive).
As to `CCOC(=O)N1CCN(C(=O)CNS(=O)(=O)c2cccs2)CC1`, the half-maximal activity concentration (AC50) was 8.91 µM (active).
Same read-out and setting: the figure for `CCOC(=O)c1cc2c(ccn2C)n1CC(=O)N1CCCC(C)C1` (centres undefined) is 8.91 µM (active).
The same measure, in the same setting: the entry for `CC(C)NC(=O)N1CC2(CCN(C(=O)c3ccco3)CC2)C1` is “inactive”; for `CCC(=O)Nc1ccc(/C(C)=N\NS(=O)(=O)c2ccc(C)cc2)cc1` it is 3.98 µM (active); for `Clc1ccccc1-c1cncnc1NCc1cccs1` it is 1.58 µM (active).
With `Cc1ccc(NC(=O)N/C=C/c2ccco2)cc1C`, the concentration at half-maximal activity (AC50) was 3.16 µM (active).
The same measure, in the same setting: the figure for `O=c1c2ccccc2nnn1CSc1nnc(COc2ccc(Cl)cc2)n1Cc1ccco1` is 14.1 µM (active); for `COc1ccc(C(=O)N2CCC[C@@]3(CCN(C(=O)Nc4ccccc4)C3)C2)cc1` it is “inactive”.
Still for that read-out and setting: the same measure for `O=C(Cc1ccccc1[N+](=O)[O-])NCc1ccccc1Cl`: 31.6 µM (active).
Same read-out and setting: the same measure for `Cc1cc(N2CCOCC2)ncc1[N+](=O)[O-]`: 31.6 µM (active).
For `O=S(=O)(c1ccc(Cl)cc1)c1cnc(-c2cccnc2)nc1-c1ccccc1`, the concentration at half-maximal activity (AC50) is 2.82 µM (active).
Same read-out and setting: the figure for `COc1cccc(Cn2c(=O)c(-c3cccs3)nc3cncnc32)c1` is 5.01 µM (active).
Regarding `CCc1cc2c(nc1CC)CCN(CC/C(C)=N/OC[C@@H](O)COCc1ccco1)C2`, the activity, negative = inhibition was -17.2% [at 11.4 µM] (inactive).
Still for that read-out and setting: the figure for `OC[C@@H]1O[C@@H](n2cnc3c(SCc4ccccc4)ncnc32)[C@@H](O)[C@H]1O` is 1.35% [at 11.4 µM] (inactive).
Turning to `c1ccc2c(Nc3ccncc3)nc(-c3ccoc3)nc2c1`, the concentration at half-maximal activity (AC50) is 20 µM (active).
Consider `N[C@H](Cn1ccc(=O)n(Cc2ccccc2C(=O)O)c1=O)C(=O)O`, for which the AC50 result was “inactive”.
On the same count and under the same terms, the same measure for `CCOC(=O)C(=CNc1cccc(C)c1C)C(=O)OCC`: “inactive”.
Still for that read-out and setting: the same measure for `CCn1c(-c2ccccc2Cl)nn(CC(=O)Nc2ccccc2OC)c1=S`: 0.891 µM (active); for `COc1ccc(-n2nnnc2/C=C\Nc2ccccc2C(=O)c2ccccc2)cc1`: 0.316 µM (active).
Regarding `CC(C)[C@@H](OCc1ccccc1)[C@H](C)/C=N\O[C@@H](C)c1cn([C@H](CO)Cc2ccccc2)nn1`, the activity, negative = inhibition was -16.9% [at 11.4 µM] (inactive) and -29.7% [at 11.4 µM] (inactive).
On to `COc1cccc(Cn2c(=O)c(-c3cccs3)nc3cnc(OCc4ccccc4)nc32)c1`, for which the AC50 entry is “inactive”.
The same measure, in the same setting: the figure for `Cc1ccc(-n2c(C)cc(C(=S)N3CCOCC3)c2C)cc1C` is 0.891 µM (active); for `CC1CC(C)CN(C(=O)CSc2nnc(CSc3ncccn3)n2C)C1` (centres undefined) it is 14.1 µM (active); for `O=C(c1cccc(F)c1)N1CCC2(CC1)CN(C(c1ccccc1)c1ccccc1)C2` it is “inactive”.
Same read-out and setting: the figure for `Cc1ccc(OCCNC(=O)c2cncc(Br)c2)cc1C` is 6.31 µM (active).
Still for that read-out and setting: the figure for `Cc1ccc(CN2C(=O)CCC2C(=O)NCc2cccnc2)cc1` (centres undefined) is 22.4 µM (active); for `O=C(O)CC[C@@H](C(=O)O)N1C(=O)c2ccccc2C1=O` it is “inactive”.
For the compound `O=C(c1cnccn1)N1CCC2(CC1)CN(Cc1nccs1)C2`, the AC50 entry is “inactive”.
